From ChEMBL document CHEMBL1201862, “PubChem BioAssay data set” (2004)
The campaign covered roughly 44,000 sequences. About 3,500 (8%) were called active. Cut-off read from the data, not from the text of the source: active = GI50 up to about 1.1 µM and inactive = higher. A selection follows. Measured potencies and affinities stand elsewhere.

tested on: PC-3

In order of falling GI50:
1. [Bis(aminomethyl)dimethylsilane]tetrachloroplatinum(IV), CHEMBL2146190  22.9 µM
2. [Bis(aminomethyl)tetramethylenesilane]tetrachloropaltinum(IV), CHEMBL2146189  8.36 µM
3. [Bis(aminomethyl)tetramethylenesilane]dichloropaltinum(II), CHEMBL2146205  7.19 µM
4. CISPLATIN, CHEMBL11359  5.01 µM
5. [Bis(aminomethyl)pentamethylenesilane]tetrachloropaltinum(IV), CHEMBL2146204  1.83 µM
6. [Bis(aminomethyl)pentamethylenesilane]dichloropaltinum(II), CHEMBL2146202  1.64 µM
